ELG1 repair inh: ELG1-dependent DNA repair inhibition | actives 2.3% (n = 330,000) | Potency, µM (doses to about 46.1 µM), usual class: inhibitors | HEK293T ELG1-luciferase reporter, luminescence, 16 h; DNA damage induced by 5-fluorouridine; further: nearly all actives have a fitted effect of over 55% in size
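HEK293T cells expressing luciferase-tagged ELG1 (2,000/well) received 5-Fluorouridine plus compound or DMSO for 16 hr at 37 °C. Luciferase was read by ONE-Glo luminescence after 30 min at room temperature.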
SMN2 splice enh: increases expression of the SMN2 splice variant | HEK293 SMN2-luciferase splicing reporter, luminescence, 30-36 h | Potency, µM (series often up to 46.1 µM), usual class: activators | actives 2.8% (n = 210,000); further: nearly all actives have a fitted effect of over 55% in size
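qHTS luciferase splicing reporter: luminescence rises when SMN2 exon 7 is included in transfected HEK293 cells. Compound exposure lasted 30-36 h at 37C, with 4.5 mM final sodium butyrate as control, followed by a ONE-Glo read.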
FLuc counter: inhibits or activates purified firefly luciferase, miR-21 counter-screen. Potency, µM (top dose mostly 57.5 µM), most hits filed as inhibitors. AID 588342. actives 6.9% (n = 360,000). P08659. purified FLuc, Km substrates, luminescence inhibition; further: nearly all actives have a fitted effect of over 55% in size
Target sequence (P08659 whole entry, looked up): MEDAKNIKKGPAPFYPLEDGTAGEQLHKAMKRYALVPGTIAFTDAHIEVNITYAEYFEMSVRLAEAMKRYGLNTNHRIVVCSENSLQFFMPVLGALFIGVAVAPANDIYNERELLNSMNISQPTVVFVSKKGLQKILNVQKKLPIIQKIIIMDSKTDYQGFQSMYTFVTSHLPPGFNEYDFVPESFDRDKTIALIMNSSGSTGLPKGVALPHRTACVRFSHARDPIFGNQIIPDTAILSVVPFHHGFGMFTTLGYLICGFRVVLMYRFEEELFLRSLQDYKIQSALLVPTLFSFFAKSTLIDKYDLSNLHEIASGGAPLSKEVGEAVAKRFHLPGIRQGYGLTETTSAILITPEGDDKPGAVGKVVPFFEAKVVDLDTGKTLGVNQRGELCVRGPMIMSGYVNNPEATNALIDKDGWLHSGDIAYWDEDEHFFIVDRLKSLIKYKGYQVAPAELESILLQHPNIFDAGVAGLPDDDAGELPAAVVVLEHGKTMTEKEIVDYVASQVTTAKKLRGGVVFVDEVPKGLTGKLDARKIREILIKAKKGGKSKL
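Purified P. pyralis luciferase, 10 nM final, with Km-level 10 uM D-luciferin and 10 uM ATP in 50 mM Tris acetate pH 7.5, 10 mM Mg acetate, 0.01% Tween-20, 0.05% BSA; 6-point qHTS titration about 60 µM downward; luminescence read.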
Rab9 promoter act: Rab9 promoter activation; Potency, µM (series often up to 9.22 µM), most hits filed as activators; actives 2.8% (n = 320,000); Huh7 Rab9 promoter-luciferase reporter, luminescence, 24 h; AID 485297; further: nearly all actives have a fitted effect of over 60% in size
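Cell-based reporter: Huh7 stable for Rab9 promoter-driven luciferase, plated in reduced-serum medium with 10% FBS at 1500 cells/well, compound-treated 24 h at 37 °C, luminescence read after 10 min reagent.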
ELG1 genotox: inducers of genotoxicity in HEK293T ELG1-luciferase cells | HEK293T ELG1-luciferase reporter, luminescence, 16 h | Potency, µM (titrated, usually from 46 µM), hits mostly activators | actives 1.3% (n = 330,000); further: nearly all actives have a fitted effect of over 60% in size
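Reporter readout depends on ELG1 protein level, which increases with genetic stress. After 16 hr compound exposure at 37 °C, luciferase activity was quantified using ONE-Glo.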
NPC1 prom act: activates the NPC1 promoter; Huh7 NPC1 promoter luciferase reporter, 24 h; Potency, µM (titrated, usually from 9.22 µM), hits mostly activators; actives 2.4% (n = 320,000); AID 485313; further: nearly all actives have a fitted effect of over 60% in size
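Stable NPC1-promoter luciferase Huh7 line; cpd (DMSO) 24 h, 37 °C, 5% CO2; Amplite luciferase reagent 10 min RT; luminescence readout. qHTS format.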
A number is an active result; n = inactive; u = inconclusive; x = not tested or not shown; [ ] = remark or other dose. Hits are enriched below; roughly 9.2% of the tested compounds scored in any of these assays. The call rests on the fitted dose curve; in most records, active means well fitted curve in the direction sought with a large enough effect; inconclusive means small, poorly fitted or top-dose-only effect, or another doubt; inactive means no such curve, though single readings can be large; an effect the other way counts as inactive or inconclusive.

SMILES | ELG1 repair inh | SMN2 splice enh | FLuc counter | Rab9 promoter act | ELG1 genotox | NPC1 prom act
CN(c1ccccc1)S(=O)(=O)c1cccc(NC(=O)Cc2n[nH]c(=O)c3ccccc23)c1 | u | x | n | n | n | n
CC(C)CCNC(=O)c1ccc(-c2ccccc2)cc1 | u | 7.9µM | 9.5µM | 3.5µM | u | u
c1c2c(cc3sc(N4CCOCC4)nc13)OCCO2 | u | 1.1µM | 0.95µM | 0.5µM | 0.33µM | 0.4µM
CCOC(=O)c1ccc(NC(=O)N2CCc3ccccc3C2)cc1 | u | x | u | n | n | n
C/C(=N\NC(=O)c1cc(C)nc2ccccc12)c1ccccn1 | u | x | x | n | u | n
CCCN(CC(=O)Nc1ccccc1OC)C(=O)c1ccc2c(c1)NC(=O)C(C)S2 (centres undefined) | n | x | n | n | n | n
COc1ccc2cc(CO)c3cc(OC)c(OC)cc3c2c1 | 8.2µM | x | x | x | n | x
CC(/C=N/NC(=O)c1nn(C)c(C)c1Br)=C\c1ccccc1 | u | x | 1.9µM | 3.5µM | u | u
Cc1cccc(N2CCN(C(=O)CCCCCn3c(=S)[nH]c4ccc(N5CCOCC5)cc4c3=O)CC2)c1C | 16.4µM | x | n | n | n | n
Cc1ccc(C(=O)NC(=S)NCC2CCCO2)cc1Br (centres undefined) | u | 20µM | 19µM | n | n | n
O=C(COC(=O)/C=C/c1cccs1)NC1CC1 | n | x | n | n | n | n
Cc1ccccc1OCC(=O)N/N=C/c1ccc(N(C)C)cc1 | n | n | u | n | n | n
CN(C)c1ccc(/C=C/C(=O)c2ccccc2)cc1[N+](=O)[O-] | u | n | 1.2µM | 2.5µM | n | 3.5µM
O=C(Nc1cc(Cl)cc(Cl)c1)c1ccc(F)c(S(=O)(=O)N2CCc3ccccc32)c1 | x | x | n | x | x | x
COc1ccc(Cl)cc1NC(=O)CSc1nc2ccccc2nc1N1CCCCC1 | x | n | n | x | x | x
Cc1ccc(-n2ncc3c2CCCC3NC(=O)CCCN2CCCCC2=O)cc1C (centres undefined) | n | x | n | n | n | n
COCCn1c(COc2ccc(OC)cc2)nc2ccccc21 | u | n | n[2.3 µM] | u | n | n
COc1ccc(/C=C2\Oc3cc(OCC(=O)N4CCC(C(=O)O)CC4)ccc3C2=O)c(OC)c1 | n | x | 6.7µM | n | n | n
COc1ccc(-n2ncc3c2ncn2nc(COc4ccc(Cl)cc4)nc32)cc1 | x | n | n | x | x | x
Cc1nc(Cl)cc(N/N=C/c2ccc(O)cc2)n1 | u | x | 21µM | n | u | n
COc1ccc(NC(=O)COC(=O)Cc2ccc(-c3ccccc3)cc2)c(OC)c1 | n | n | 13µM | n | n | n
S=C(NCCCN1CCOCC1)N1CCN(c2nc(-c3ccccc3)cs2)CC1 | u | x | n | n | n | n
CCN1c2ccccc2-c2nc(SCC(=O)Nc3cc(OC)cc(OC)c3)ncc2S1(=O)=O | x | x | n | x | x | x
Cc1cc2oc(=O)c(CC(=O)O)c(C)c2c2occ(-c3ccccc3)c12 | x | n | 6µM | x | x | x
CC(C)(C)C(=O)C1=C(O)C(=O)N(c2ccccc2)C1c1ccccc1 (centres undefined) | n | x | n | n | n | n
SMILES | ELG1 repair inh | SMN2 splice enh | FLuc counter | Rab9 promoter act | ELG1 genotox | NPC1 prom act
CC1Cc2ccccc2N1CC(=O)Nc1ccc(Cl)c(S(=O)(=O)N(C)C)c1 (centres undefined) | 23µM | n | n | n | n | n
Cc1ccccc1C(=O)Nc1nnc(SC(C)C)s1 | u | u | u | n | n | n
CC(C)(C)c1ccc(-c2nc(SCC(=O)Nc3ccccc3F)n3[nH]c(=O)cc3n2)cc1 | x | x | n | x | x | x
O=C(CCCOc1ccccc1)N1CCCCC1 | u | 2.5µM | 1.5µM | u | 0.46µM | 0.5µM
COc1cccc(CN2CCN(Cc3cccc(Br)c3)CC2)c1OC | n | x | n | n[1.84 µM] | n | n
COC(=O)Cn1c(C(=O)N(C)C)cc2c1C[C@H]1CN(C(=O)c3ccccc3)[C@@](Cc3ccc(OC)cc3)(C(=O)OC)[C@@H]21 | x | n | x | x | x | x
CCC(C)(C)C1CCC2(CC1)NC(=O)N(CC(=O)N(C)CC(=O)Nc1ccccc1C(F)(F)F)C2=O (centres undefined) | n | x | u | u | n | n
CCCSCCCNC(=O)CN1C(=O)COc2ccc(S(=O)(=O)N3CCC(C)CC3)cc21 | x | n | n | x | x | x
CN(C)c1ccc(N=Cc2nc(-c3ccccc3)oc2OC(=O)c2cccc(Cl)c2)cc1 | u | 11µM | u | 4.5µM | u | u
N#C/C(=C\c1ccc(N2CCOCC2)o1)C(=O)NC1CCCCC1 | n | x | 17µM | n | n | n
CCc1ccc(NC2=NCC(c3ccccc3)S2)cc1 (centres undefined) | u | 14µM | 7.6µM | u | u | u
COC(=O)NC(C)N1C(=O)C2C3C=CC(C3)C2C1=O (centres undefined) | n | n | n | n | u | n
C/C(=N/Nc1nc(-c2ccccc2)cc(-c2ccc(F)cc2)n1)c1cccc(N)c1 | 7.3µM | n | 9.5µM | n | n | n
CCOC(=O)c1sc(NC(=O)CNCc2ccccn2)c(C(=O)OCC)c1C | 12µM | x | n | n | n | n
COc1ccc2cc(CN(CC3CCCO3)C(=O)Nc3ccccc3)c(=O)[nH]c2c1 (centres undefined) | 18µM | x | n | n | n | n
CC(C)Oc1ccc(C(=O)NC2=NCCS2)cc1 | u | 2.5µM | 6µM | 0.45µM | u | 0.71µM
NS(=O)(=O)c1ccc(CCNC(=O)COC(=O)/C=C/c2cc(Br)ccc2F)cc1 | n | x | x | x | n | x
COc1cccc(N=Nc2c(C)[nH]n(-c3ccccc3)c2=O)c1 | u | x | 11µM | u | u | u
O=C(CSc1nc(-c2ccccc2)[nH]c1-c1ccccc1)Nc1ccc2c(c1)OCCO2 | x | n | 9.5µM | x | x | x
CC(NC(=O)c1cc2ccccn2n1)c1ccccc1 (centres undefined) | x | x | n | x | x | x
COc1ccc(/C=N/OCC(=O)Nc2nc3ccccc3s2)cc1OC | n | n | n | n | n | n
Cc1cc(N2CCOCC2)nc2ccccc12 | u | u | u | n | n | n
O=C(O)COc1ccccc1/C=N/NC(=O)CSc1nnc(SCc2ccc(Cl)cc2)s1 | n | x | 9.5µM | n | n | n
Cc1ccc(C)c(S(=O)(=O)NC2CCSC2=O)c1 (centres undefined) | n | x | n | n | n | n
COc1ccc(/C=C2\SC(=S)N(CCCC(=O)Nc3ccccn3)C2=O)cc1OC | 16µM | n | n | n | n | n
COc1ccc(N2C(=O)c3ccccc3NC23CCCC3)cc1 | u | 11µM | u | 2.5µM | u | 4µM
Nc1[nH]c(N=NC(=O)c2ccc(F)cc2)c2ccccc12 | u | x | 7.57µM | 3.98µM | u | u
CCOC(=O)c1c(C)n(-c2ccccc2)c2ccc(OC(=O)c3ccccc3NC(=O)C(C)(C)C)cc12 | x | n | n | x | x | x
O=C(CCSc1ccccc1)NC1CCCCCC1 | n | n | 10.7µM | n | n | n
